The source made the active and inactive calls. How the source made its calls: active means hit-call score of the fitted dose curve at least 0.9, where 1 is the maximum; inactive means score below 0.9.
Experiments:
[1] = read-out: Vascular endothelial growth factor receptor 2 (Homo sapiens) (UniProt P35968); experiment: BSK_4H_VEGFRII: BioMAP Diversity Plus: 4H Assay for Vascular endothelial growth factor receptor 2 (VEGFR2) Biomarker Activity (AID 2283031); conditions: primary human endothelial cells (HUVEC); actives raise or lower the signal
Method in brief: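 ELISA read-out of VEGFRII in primary human umbilical vein endothelium, taken 24 h after chemical treatment. Responses are expressed relative to DMSO, with bidirectional fitting.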

[2] = read-out: Human Leukocyte Antigen - DR isotype (HLADR), HLA-DRA (gene 3122); experiment: BSK_BE3C_HLADR: BioMAP Diversity Plus: BE3C Assay for Human Leukocyte Antigen - DR isotype (HLADR) Biomarker Activity (AID 2283032); conditions: primary human bronchial epithelial cells; actives raise or lower the signal
Method in brief: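 Chemicals are dosed onto BE3C bronchial epithelial cultures of human origin and left 24 h. HLA-DR is then measured by ELISA, and the endpoint is fitted in both directions using DMSO as the activity baseline.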

[3] = read-out: Vascular cell adhesion molecule 1 (VCAM1), VCAM1 (gene 7412); experiment: BSK_4H_VCAM1: BioMAP Diversity Plus: 4H Assay for Vascular cell adhesion molecule 1 (VCAM1) Biomarker Activity (AID 2283033); conditions: primary human endothelial cells (HUVEC); actives raise or lower the signal
Method in brief: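 Chemicals are added to primary human umbilical vein endothelial cells. After 24 h, VCAM-1 levels are measured by ELISA. Values come from bidirectional fitting referenced to DMSO.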

[4] = read-out: Interferon-gamma inducible Protein 10 (IP10), CXCL10 (gene 3627); experiment: BSK_BE3C_IP10: BioMAP Diversity Plus: BE3C Assay for Interferon-gamma inducible Protein 10 (IP10) Biomarker Activity (AID 2283034); conditions: primary human bronchial epithelial cells; actives raise or lower the signal
Method in brief: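 IP-10 quantified by ELISA serves as the endpoint. Cells: primary human bronchial epithelium, read 24 h after compound addition. Activity is derived by bidirectional fitting with DMSO as negative control.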

[5] = read-out: Monokine induced gamma interferon (MIG), CXCL9 (gene 4283); experiment: BSK_BE3C_MIG: BioMAP Diversity Plus: BE3C Assay for Monokine induced gamma interferon (MIG) Biomarker Activity (AID 2283035); conditions: primary human bronchial epithelial cells; actives raise or lower the signal
Method in brief: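 ELISA quantified MIG after 24 h exposure of primary bronchial epithelial cultures, analysed in both directions relative to DMSO. Cytotoxicity tracked in parallel cultures by sulforhodamine B staining.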

[6] = read-out: Transforming growth factor beta 1 (TGFb1), TGFB1 (gene 7040); experiment: BSK_BE3C_TGFb1: BioMAP Diversity Plus: BE3C Assay for Transforming growth factor beta 1 (TGFb1) Biomarker Activity (AID 2283036); conditions: primary human bronchial epithelial cells; actives raise or lower the signal
Method in brief: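 Bronchial epithelial primary cells are treated with test chemical, then TGF-b1 is quantified by ELISA after 24 hours. Values derive from bidirectional fitting against DMSO, with cytotoxicity checked by SRB staining in parallel cultures.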

[7] = read-out: Plasminogen activator inhibitor-1 (PAI1), SERPINE1 (gene 5054); experiment: BSK_BE3C_PAI1: BioMAP Diversity Plus: BE3C Assay for Plasminogen activator inhibitor-1 (PAI1) Biomarker Activity (AID 2283037); conditions: primary human bronchial epithelial cells; actives raise or lower the signal
Method in brief: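 Values derive from bidirectional fitting against DMSO baseline of PAI-1 levels, measured by ELISA in human bronchial epithelial cells 24 h after compound addition.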

[8] = read-out: urokinase plasminogen activator (uPA), PLAU (gene 5328); experiment: BSK_BE3C_uPA: BioMAP Diversity Plus: BE3C Assay for urokinase plasminogen activator (uPA) Biomarker Activity (AID 2283038); conditions: primary human bronchial epithelial cells; actives raise or lower the signal
Method in brief: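 Bronchial epithelial cells (human, primary); chemical 24 h; uPA by ELISA; bidirectional fit vs DMSO. SRB (0.1%, after 10% TCA fixation, 560 nm) in parallel cultures for cytotoxicity.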

[9] = read-out: Urokinase-type plasminogen activator receptor (uPAR), PLAUR (gene 5329); experiment: BSK_BE3C_uPAR: BioMAP Diversity Plus: BE3C Assay for Urokinase-type plasminogen activator receptor (uPAR) Biomarker Activity (AID 2283039); conditions: primary human bronchial epithelial cells; actives raise or lower the signal
Method in brief: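 Steps: dose human primary bronchial epithelial cells, incubate 24 h, measure uPAR by ELISA, then fit gain- or loss-of-signal response bidirectionally relative to DMSO.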

[10] = read-out: Interleukin-6 (IL6), IL6 (gene 3569); experiment: BSK_CASM3C_IL6: BioMAP Diversity Plus: CASM3C Assay for Interleukin-6 (IL6) Biomarker Activity for (AID 2283040); conditions: primary human coronary artery smooth muscle cells; actives raise or lower the signal
[11] = read-out: Tissue plasminogen activator (tPA), PLAT (gene 5327); experiment: BSK_BE3C_tPA: BioMAP Diversity Plus: BE3C Assay for Tissue plasminogen activator (tPA) Biomarker Activity (AID 2283041); conditions: primary human bronchial epithelial cells; actives raise or lower the signal
Method in brief: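 Gain- or loss-of-signal in tPA, measured by ELISA, derived by bidirectional fitting against DMSO. Cells: human primary bronchial epithelial; read at 24 h after chemical dosing.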

[12] = read-out: Interleukin-8 (IL8), CXCL8 (gene 3576); experiment: BSK_CASM3C_IL8: BioMAP Diversity Plus: CASM3C Assay for Interleukin-8 (IL8) Biomarker Activity (AID 2283042); conditions: primary human coronary artery smooth muscle cells; actives raise or lower the signal;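 further: IL-8 protein level quantified by ELISA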
[13] = read-out: Human Leukocyte Antigen - DR isotype (HLADR), HLA-DRA (gene 3122); experiment: BSK_CASM3C_HLADR: BioMAP Diversity Plus: CASM3C Assay for Human Leukocyte Antigen - DR isotype (HLADR) Biomarker Activity (AID 2283043); conditions: primary human coronary artery smooth muscle cells; actives raise or lower the signal;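 further: cell-surface HLA-DR protein level quantified by ELISA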
[14] = read-out: Macrophage colony-stimulating factor (MCSF), CSF1 (gene 1435); experiment: BSK_CASM3C_MCSF: BioMAP Diversity Plus: CASM3C Assay for Macrophage colony-stimulating factor (MCSF) Biomarker Activity (AID 2283044); conditions: primary human coronary artery smooth muscle cells; actives raise or lower the signal;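 further: M-CSF protein amount quantified by ELISA after 24 h exposure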
[15] = read-out: Low-density lipoprotein receptor (LDLR), LDLR (gene 3949); experiment: BSK_CASM3C_LDLR: BioMAP Diversity Plus: CASM3C Assay for Low-density lipoprotein receptor (LDLR) Biomarker Activity (AID 2283045); conditions: primary human coronary artery smooth muscle cells; actives raise or lower the signal;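 further: LDLR protein level on the cell surface quantified by ELISA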
[16] = read-out: Monocyte Chemoattractant Protein-1 (MCP1), CCL2 (gene 6347); experiment: BSK_CASM3C_MCP1: BioMAP Diversity Plus: CASM3C Assay for Monocyte Chemoattractant Protein-1 (MCP1) Biomarker Activity (AID 2283046); conditions: primary human coronary artery smooth muscle cells; actives raise or lower the signal;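 further: MCP-1 level quantified by ELISA 24 h after dosing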
[17] = BSK_CASM3C_Proliferation: Cell Proliferation Assessment in the BioMAP Diversity Plus: CASM3C Assay (AID 2283047); conditions: primary human coronary artery smooth muscle cells;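 further: sulforhodamine B total protein stain as relative cell number at 560 nm; sub-confluent cells exposed 48 h before staining; fitted both ways against DMSO so gain or loss of cell number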
[18] = read-out: Monokine induced gamma interferon (MIG), CXCL9 (gene 4283); experiment: BSK_CASM3C_MIG: BioMAP Diversity Plus: CASM3C Assay for Monokine induced gamma interferon (MIG) Biomarker Activity (AID 2283048); conditions: primary human coronary artery smooth muscle cells; actives raise or lower the signal;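 further: MIG protein level measured by ELISA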
[19] = read-out: serum amyloid A (SAA), SAA1 (gene 6288); experiment: BSK_CASM3C_SAA: BioMAP Diversity Plus: CASM3C Assay for serum amyloid A (SAA) Biomarker Activity (AID 2283049); conditions: primary human coronary artery smooth muscle cells; actives raise or lower the signal;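 further: SAA protein level quantified by ELISA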
[20] = BSK_CASM3C_SRB: Viability Assessment in the BioMAP Diversity Plus: CASM3C Assay (AID 2283050); conditions: primary human coronary artery smooth muscle cells;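 further: total protein by SRB staining as cytotoxicity measure in parallel cultures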

Measured: AC50

CCC(C)(C)c1ccc(O)c(C(C)(C)CC)c1
inactive: [1]
active: [2] 25.2 µM | [3] 10.4 µM | [4] 19 µM | [5] 36 µM | [6] 20 µM | [7] 31.4 µM | [8] 32.4 µM | [9] 36.6 µM | [10] 29.4 µM | [11] 26.6 µM | [12] 38.7 µM | [13] 16.4 µM | [14] 28.9 µM | [15] 33.8 µM | [16] 34.6 µM | [17] 14.3 µM | [18] 35.8 µM | [19] 30 µM | [20] 13 µM

CCOP(=S)(OCC)SCCS(=O)(=O)CC
inactive: [1] | [2] | [3] | [4] | [5] | [6] | [7] | [8] | [9] | [10] | [11] | [12] | [13] | [14] | [15] | [16] | [17] | [18] | [19] | [20]

O=[N+]([O-])c1ccc(O)c([N+](=O)[O-])c1
active: [4] 29.8 µM | [7] 30.5 µM
inactive: [1] | [2] | [3] | [5] | [6] | [8] | [9] | [10] | [11] | [12] | [13] | [14] | [15] | [16] | [17] | [18] | [19] | [20]

COC[C@H](C)N(C(=O)CCl)c1c(C)csc1C
inactive: [1] | [2] | [3] | [4] | [5] | [6] | [7] | [8] | [9] | [10] | [11] | [12] | [13] | [14] | [15] | [16] | [17] | [18] | [19] | [20]

Nc1ccc(-c2ccc(N)c(Cl)c2)cc1Cl
inactive: [1] | [2] | [4] | [5] | [6] | [7] | [8] | [9] | [10] | [11] | [12] | [13] | [14] | [15] | [16] | [17] | [18] | [19] | [20]
active: [3] 9.55 µM

O=[N+]([O-])c1ccc2c3c(cccc13)CC2
active: [9] 1.19 µM
inactive: [1] | [2] | [3] | [4] | [5] | [6] | [7] | [8] | [10] | [11] | [12] | [13] | [14] | [15] | [16] | [17] | [18] | [19] | [20]
